Drawing on PubChem BioAssay (NCATS), this text covers outcome for 40 compounds.

Active and inactive are the calls of the source. Calls follow the shape of the dose curve; as a rule, active = well fitted curve in the direction sought with a large enough effect; inconclusive = small, poorly fitted or top-dose-only effect, or effect the other way, or another doubt; inactive = no such curve, though single readings can be large or run the other way. Residues, ends and D or L forms follow the SMILES beside them. *: point of attachment. Cbz = O=C(OCc1ccccc1)*

Chain of Beta-2 adrenergic receptor (Homo sapiens) (P07550 whole entry, looked up): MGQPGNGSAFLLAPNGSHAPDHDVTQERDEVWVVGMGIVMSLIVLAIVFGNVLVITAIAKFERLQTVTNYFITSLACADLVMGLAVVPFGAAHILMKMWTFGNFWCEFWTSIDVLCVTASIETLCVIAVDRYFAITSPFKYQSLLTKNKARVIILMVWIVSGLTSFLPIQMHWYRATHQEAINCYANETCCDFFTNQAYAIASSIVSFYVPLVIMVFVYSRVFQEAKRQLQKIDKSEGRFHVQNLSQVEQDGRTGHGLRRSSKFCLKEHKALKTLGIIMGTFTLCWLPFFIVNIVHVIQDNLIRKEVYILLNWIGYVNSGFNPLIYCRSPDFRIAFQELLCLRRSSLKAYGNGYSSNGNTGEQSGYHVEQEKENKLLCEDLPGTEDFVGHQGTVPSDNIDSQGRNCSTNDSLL

This assay concerns the target Beta-2 adrenergic receptor (Homo sapiens) (UniProt P07550). As to the kind of experiment: qHTS validation assay of beta-arrestin-biased ligands of beta2-adrenergic receptor (AID 485366). The note with it: cell-based beta-arrestin recruitment to ADRB2, qHTS; series mostly up to 46.1 µM. From the text: NIH Molecular Libraries Probe Production Network [MLPCN]
NIH Chemical Genomics Center [NCGC]
PI: Bryan Roth and Bob Lefkowitz
The concept of biased agonism is an emerging concept of molecular pharmacology which proposes that seven transmembrane receptors (7TMRs) or G protein-coupled receptors (GPCRs), exist in multiple signaling conformations and complexes and that ligands (either agonists or antagonists) can induce signaling biased responses for distinct signal transduction cascades.
Furthermore, accumulating evidence over the last decade has drawn attention to a novel function of beta-arrestins as signal transducers that scaffold various signaling molecules upon activation of 7TMRs. […] This beta-arrestin-biased signaling presumably leads to distinct physiological outcomes from those by G protein activation.
Additionally, the active receptor conformations which […] on this beta-arrestin signaling are likely different from those activating G protein signaling
The goal of this screening project will be to discover and optimize novel beta-arrestin-biased ligands for beta2-AR signaling. A luminescent cell-based assay for beta2-AR-mediated agonism, known as the Tango assay, has been validated in which ligand binding of a recombinant beta2-AR and subsequent recruitment of a recombinant beta-arrestin lead to the release of the transcriptional activator tTA, which upregulates transcription of a tTA-responsive luciferase gene. […] Compounds were screened as a concentration-titration series that ranged from 46 microM to 0.6 nM.
NCGC Assay Protocol Summary:
Tango cells were dispensed into white, solid, tissue-culture-treated 1536-well plates at 1500 cells/well in DMEM, containing 1% fetal bovine serum (FBS). Then, 23 nL of compounds or DMSO were delivered to each well using a pin tool. Plates were incubated at 37 degrees C, 5% CO2 for 18 hr. Then 2.5 uL luminescent substrate mix (in-house prepared: 150 mM Tris-Cl, pH 7.6, 3 mM MgCl2, 1% Triton X-100, 5 mM DTT, 0.5 mM CoA, 0.15 mM ATP, 0.44 mM D-luciferin, final concentrations) was added to each well. Plates were then incubated for 15 minutes at room temperature, and subsequently measured on a ViewLux plate reader for luminescent signal using a clear filter with a 10 second exposure and 2x binning. The %Activity was determined from the corrected luminescence values.
Concentration-response curves were fitted to the signals arising from the resulting luminescence. The concentration-effect curves were then classified based on curve quality (r2), response magnitude and degree of measured activity, and compounds were subsequently categorized based on their curve class.
Keywords: biased agonism, beta2-AR, beta-arrestin, GPCR, 7TMR, Tango, luminescence, MLSMR, MLPCN, NIH Roadmap, qHTS, NCGC
As for `COc1ccccc1N1CCN(CCCCN2C(=O)c3ccccc3C2=O)CC1`, the outcome was inactive.

For the compound `NC(=Nc1ccccc1)NC(=O)c1nc(Cl)c(N)nc1N`, the outcome was inactive.

With `c1ccc(C(NCc2cccnc2)(c2ccccc2)c2ccccc2)cc1`, the outcome was inactive.

On to `O=c1ccn([C@@H]2O[C@H](COP(=O)(O)OP(=O)(O)O)[C@@H](O)[C@H]2O)c(=O)[nH]1`, for which the compound was called inactive.

As to `CCCC(=O)NCCc1c2n(c3ccc(OC)cc13)CCCc1ccccc1-2`, the call was inactive.

For `O=c1[nH]c(=O)c2nc3ccccc3nc2[nH]1`, the compound was called inactive.

Turning to `Cc1nc2n(c(=O)c1CCN1CCC(c3noc4cc(F)ccc34)CC1)CCCC2O` (stereo not given), the compound was classed as inactive.

As to `Cc1ccccc1/C=C/C1=NCCN1`, the compound was called inactive.

With `Fc1ccc(CN(C2=NCCN2)c2c(Cl)cccc2Cl)cc1`, the compound was called inactive.

For the compound `CCCn1c(=O)c2[nH]c(C3CCCC3)nc2n(CCC)c1=O`, the call was inactive.

With `N#C/C(=C\c1ccc(O)c(O)c1)C(=O)NCCCNC(=O)/C(C#N)=C/c1ccc(O)c(O)c1`, the compound was classed as inactive.

Take `CC(=O)O[C@H]1Cc2ccccc2N(C(N)=O)c2ccccc21`: the compound was classed as inactive.

As for `O=C(O)/C=C/c1ccc(O)c(O)c1`, the call was inactive.

As for `C[C@](Cc1ccc(O)c(O)c1)(NN)C(=O)O`, the outcome was inactive.

On to `CC(C)[C@H](NC(=O)OCc1ccccc1)C(=O)N[C@H](C=O)Cc1ccccc1` (Cbz-Val-Phe-aldehyde), for which the outcome was inactive.

`CC(=O)NNC(=O)N1Cc2ccccc2Oc2ccc(Cl)cc21`: the call was inactive.

Consider `CCCCOc1cc(CC2CNC(=O)N2)ccc1OC` (stereo not given), for which the compound was classed as inactive.

In the case of `CN[C@H](CC(=O)O)C(=O)O`, the compound was classed as inactive.

For the compound `N#Cc1cc([N+](=O)[O-])c2sc(C(N)=O)[n+]([O-])c2c1`, the outcome was inactive.

As to `Cc1ccc([N+](=O)[O-])cc1S(=O)(=O)N(C)C`, the result was inactive.

Turning to `C=CCN1CCc2c(cc(O)c(O)c2Cl)C(c2ccccc2)C1` (stereo not given), the result was inactive.

For the compound `c1ccc2c(c1)CC(N1CCN(c3cccc4c3OCCO4)CC1)C2`, the call was inactive.

Regarding `CCCCCCC/C=C\CCCCCCCCC(=O)O`, the result was inactive.

In the case of `O=C(O)/C=C/c1cnc[nH]1`, the compound was called inactive.

Take `CC(N)(Cc1ccc(O)c(O)c1)C(=O)O` (stereo not given): the compound was called inactive.

In the case of `COc1ccc(-c2cc3ncc(C)n3c(Nc3ncccc3C(N)=O)n2)cc1OC`, the compound was called inactive.

For the compound `Nc1nc2c(cnn2CCc2ccccc2)c2nc(-c3ccco3)nn12`, the result was inactive.

Consider `S=C(S)N1CCCC1`, for which the call was inactive.

With `NCCCCN=C(N)N`, the outcome was inactive.

With `c1ccc(CN2CCC3(CCCc4ccccc43)CC2)cc1`, the outcome was inactive.

As for `N[C@H](C(=O)O)[C@H](Cc1ccccc1)C(=O)O`, the compound was classed as inactive.

On to `Nc1ccc2c3c(cccc13)C(=O)NC2=O`, for which the outcome was inactive.

In the case of `COc1ccccc1N1CCN(CCN(C(=O)c2ccc(F)cc2)c2ccccn2)CC1`, the call was inactive.

For `CN1CCN(c2nc3cc(C(F)(F)F)ccc3n3cccc23)CC1`, the call was inactive.

`Clc1nccc2c1ccc1ccccc12`: the compound was classed as inactive.

`CC1=C(C(=O)O)N2C(=O)[C@@H](NC(=O)C(N)C3=CCC=CC3)[C@H]2SC1` (stereo not given in full): the compound was classed as inactive.

In the case of `CCCn1c(=O)c2[nH]c(-c3ccc(S(=O)(=O)O)cc3)nc2n(CCC)c1=O`, the compound was classed as inactive.

With `COc1cc(/C=C(\C#N)C(=O)Nc2nnc(C(F)(F)F)s2)ccc1OCc1ccc(C(F)(F)F)cc1C(F)(F)F`, the call was inactive.

`CCOC(=O)C12CC1/C(=N/O)c1ccccc1O2` (stereo not given): the compound was called inactive.

`CN1CCCC1CCOC(C)(c1ccccc1)c1ccc(Cl)cc1` (stereo not given): the outcome was inactive.
